Among all 360,000 compounds or so, about 16,000 (4.4%) were called active. Where a call stands in place of a potency, no number is given. Another 9% or so got no clear call; they are omitted. Calls come from the whole dose curve; as a rule, active = well fitted inhibition curve with a large enough effect; inconclusive = small, poorly fitted or top-dose-only effect; inactive = no such curve, though single readings can be large or run the other way. Only a selection was taken, and actives are over-represented in it overall.
Potency is the fitted concentration of half-maximal effect.

Chain of Bromodomain adjacent to zinc finger domain protein 2B (Homo sapiens) (Q9UIF8 whole entry, looked up, the tested form may be a part): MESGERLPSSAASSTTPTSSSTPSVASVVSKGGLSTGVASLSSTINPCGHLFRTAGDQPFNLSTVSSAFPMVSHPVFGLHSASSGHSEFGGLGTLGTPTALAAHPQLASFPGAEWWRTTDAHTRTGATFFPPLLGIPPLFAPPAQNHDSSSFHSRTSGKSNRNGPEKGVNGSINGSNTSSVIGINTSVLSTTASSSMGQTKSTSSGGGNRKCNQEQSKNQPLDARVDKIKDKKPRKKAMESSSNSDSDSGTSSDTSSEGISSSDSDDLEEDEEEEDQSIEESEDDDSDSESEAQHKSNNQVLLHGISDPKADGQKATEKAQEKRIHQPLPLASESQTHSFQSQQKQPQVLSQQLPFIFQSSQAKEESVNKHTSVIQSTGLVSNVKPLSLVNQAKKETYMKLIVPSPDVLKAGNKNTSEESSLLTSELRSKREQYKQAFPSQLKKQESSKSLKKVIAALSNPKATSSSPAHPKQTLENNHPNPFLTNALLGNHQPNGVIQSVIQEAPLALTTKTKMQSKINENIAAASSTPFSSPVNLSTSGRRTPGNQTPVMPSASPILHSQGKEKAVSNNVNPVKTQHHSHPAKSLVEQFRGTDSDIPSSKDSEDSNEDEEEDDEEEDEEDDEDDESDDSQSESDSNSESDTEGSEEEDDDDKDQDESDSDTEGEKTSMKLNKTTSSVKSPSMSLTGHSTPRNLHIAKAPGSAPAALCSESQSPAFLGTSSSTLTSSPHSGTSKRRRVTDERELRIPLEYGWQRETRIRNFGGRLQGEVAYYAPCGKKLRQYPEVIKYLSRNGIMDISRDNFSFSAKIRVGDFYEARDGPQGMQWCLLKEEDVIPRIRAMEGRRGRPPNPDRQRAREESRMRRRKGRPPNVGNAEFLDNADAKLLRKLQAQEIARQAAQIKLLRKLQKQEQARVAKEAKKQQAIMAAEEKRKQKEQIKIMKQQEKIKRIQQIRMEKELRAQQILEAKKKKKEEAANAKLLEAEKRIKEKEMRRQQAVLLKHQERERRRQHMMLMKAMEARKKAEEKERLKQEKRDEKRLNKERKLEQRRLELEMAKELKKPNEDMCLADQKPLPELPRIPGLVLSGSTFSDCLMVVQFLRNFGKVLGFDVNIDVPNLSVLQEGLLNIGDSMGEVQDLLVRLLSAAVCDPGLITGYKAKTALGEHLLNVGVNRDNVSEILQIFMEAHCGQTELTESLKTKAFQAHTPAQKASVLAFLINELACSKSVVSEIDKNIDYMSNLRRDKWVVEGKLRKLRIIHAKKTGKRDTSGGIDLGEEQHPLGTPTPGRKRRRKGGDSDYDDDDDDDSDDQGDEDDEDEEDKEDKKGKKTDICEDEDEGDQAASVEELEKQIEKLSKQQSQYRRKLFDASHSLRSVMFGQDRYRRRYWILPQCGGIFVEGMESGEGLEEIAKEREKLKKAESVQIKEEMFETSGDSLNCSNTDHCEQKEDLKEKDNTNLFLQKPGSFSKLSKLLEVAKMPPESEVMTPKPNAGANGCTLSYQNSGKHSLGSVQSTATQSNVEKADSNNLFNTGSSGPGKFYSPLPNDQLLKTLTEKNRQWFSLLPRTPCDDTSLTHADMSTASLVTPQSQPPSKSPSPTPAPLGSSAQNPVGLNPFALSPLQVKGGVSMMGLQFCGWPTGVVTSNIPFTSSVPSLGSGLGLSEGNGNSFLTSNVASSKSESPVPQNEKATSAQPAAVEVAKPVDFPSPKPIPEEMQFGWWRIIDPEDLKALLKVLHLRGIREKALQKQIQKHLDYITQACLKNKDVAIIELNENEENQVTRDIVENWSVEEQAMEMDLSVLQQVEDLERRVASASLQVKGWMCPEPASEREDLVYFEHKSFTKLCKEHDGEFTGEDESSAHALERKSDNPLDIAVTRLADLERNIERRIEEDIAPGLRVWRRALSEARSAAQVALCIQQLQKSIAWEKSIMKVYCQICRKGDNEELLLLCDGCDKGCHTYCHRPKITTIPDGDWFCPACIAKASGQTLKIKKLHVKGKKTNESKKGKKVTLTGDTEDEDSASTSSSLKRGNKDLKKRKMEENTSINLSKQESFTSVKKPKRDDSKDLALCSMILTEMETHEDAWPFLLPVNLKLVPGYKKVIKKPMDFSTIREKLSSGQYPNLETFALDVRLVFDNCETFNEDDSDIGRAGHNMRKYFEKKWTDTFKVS

The assay deals with Bromodomain adjacent to zinc finger domain protein 2B (Homo sapiens) (UniProt Q9UIF8). The experiment in a line: qHTS Assay for Inhibitors of BAZ2B. Note: nearly all actives have a fitted effect of over 60% in size. The note with it: AlphaScreen BAZ2B-H3K14Ac peptide displacement; series mostly up to 114 µM. An outline of the steps:
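AlphaScreen displacement of biotin-H3(5-23)K14Ac peptide (50 nM final) from BAZ2B (50 nM final) in PBS pH 7.4, 0.01% Tween-20; complex preformed 30 min RT, then compounds (top 110 uM) 30 min RT, beads 20 min dark.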
(qHTS replaces the single test concentration by a dilution series.)
As to `Cc1nc2ccn(Cc3cccs3)c(=O)c2cc1C(=O)NCc1ccc(Cl)cc1`, the Potency result was “inactive”.

On to `COc1ccccc1C(=O)Nc1c(C(=O)N(C)Cc2ccccc2)sc2nc(C)c(Cl)c(C)c12`, for which the Potency result is “inactive”.

Consider `O=C(c1cc(-c2ccco2)nc2ccccc12)N(Cc1nnc(-c2ccc(Cl)cc2)o1)C1CC1`, for which the Potency result was “inactive”.

Take `CN(C(=O)CSc1nc2ccc(NC(=O)COc3ccccc3)cc2s1)c1ccccc1`: the Potency result was “inactive”.

`CN(C)CCCn1c(SCc2ccc(Cl)cc2)nnc1-c1ccncc1`: the Potency is 56.2 µM (active).

As for `COc1ccc(C(=O)/C=C/c2cccnc2)c(OC)c1`, the Potency result is “inactive”.

Regarding `CCOC(=O)C1Sc2[nH]c(=O)sc2C(c2ccc(Cl)cc2)C1C(=O)OCC` (stereo unspecified), the Potency is 50.1 µM (active).

On to `COc1ccc(-c2noc(-c3ccc(N4CCN(c5ccccc5)CC4)c([N+](=O)[O-])c3)n2)cc1OC`, for which the Potency entry was “inactive”.

As to `COc1ccc(NC(=O)c2sc(N)nc2-c2ccccc2)cc1`, the Potency result is “inactive”.

`CCOc1ccc(C2c3[nH]c4ccccc4c3CCN2Cc2cccn2-c2ncccn2)cc1` (stereo unspecified): the Potency was 28.2 µM (active).

As for `CCOc1ccc(N(CC)C(=O)c2noc3c2COc2ccc(C)cc2-3)cc1`, the Potency entry is “inactive”.

On to `Nc1ccc2nc3c(=O)[nH]c(=S)[nH]c3nc2c1`, for which the Potency was 31.6 µM (active).

For the molecule `COc1cccc(-c2nn(-c3ccccc3)cc2/C=C(\C#N)C(=O)NCCCn2ccnc2)c1`, the Potency was 50.1 µM (active).

Consider `Cc1nc2nc(SCC(=O)N(Cc3ccccc3)C(C)C)nn2c(C)c1Cc1ccccc1Cl`, for which the Potency result was “inactive”.

Take `COc1ccc(NC(=O)C(=O)NCc2ccco2)cc1`: the Potency entry was “inactive”.

As to `COc1ccc(CC(=O)Nc2nc(-c3ccc(F)c(F)c3)cs2)cc1OC`, the Potency result was “inactive”.

Regarding `Cc1oc2cc(Br)c(O)c(Br)c2c1C(=O)c1ccccc1`, the Potency entry is “inactive”.

In the case of `COc1ccccc1CNC(=O)c1ccccc1NC(=O)c1nsc2ccccc12`, the Potency entry was “inactive”.

As for `CC(C)S(=O)(=O)c1oc(-c2ccc(F)cc2)nc1S(=O)(=O)c1ccc(F)cc1`, the Potency entry is “inactive”.

For the molecule `CC(O)c1ccc(OCCN(C)c2ccccn2)cc1` (stereo unspecified), the Potency result was “inactive”.

As for `COc1ccc(C(=O)COC(=O)c2ccc([N+](=O)[O-])s2)cc1OC`, the Potency entry was “inactive”.

With `Cc1c(CCC(=O)O)c(=O)oc2c(C)c(OCc3ccccc3Cl)ccc12`, the Potency was 70.8 µM (active).

Regarding `Cc1ccc(SCC(=O)Nc2ncc(C)s2)cc1`, the Potency result was “inactive”.

For `CCOc1ccc(Nc2c(S(=O)(=O)c3ccccc3)cnc3ccccc23)cc1`, the Potency result is “inactive”.

Consider `COc1ccc(/C=C2\SC(=S)N(CCC(=O)Nc3cccc(C(=O)O)c3)C2=O)cc1OC`, for which the Potency is 50.1 µM (active).

Take `CCOC(=O)c1c(-c2ccccc2)oc2ccc(OCC(N)=O)cc12`: the Potency entry is “inactive”.

For the molecule `O=C(c1cccc(Cl)c1)N1CCN(CCc2ccncc2)CC1`, the Potency entry is “inactive”.

Turning to `COc1ccc(CCNC(=O)c2ccc3c(c2)nc(C)n3-c2ccc(Br)cc2)cc1OC`, the Potency entry was “inactive”.

Regarding `COc1ccc(Cc2nc3ccc(C(=O)NCc4ccccc4Cl)cc3o2)cc1`, the Potency entry was “inactive”.

For `COc1ccc(N2CCN(C(=O)c3ccc4c(Cl)c5c(nc4c3)CCCC5)CC2)cc1`, the Potency result is “inactive”.

In the case of `Cc1nn(C(C)C(=O)Nc2ccc(C(C)C)cc2)c(=O)c2c1sc1ccccc12` (stereo unspecified), the Potency entry is “inactive”.

Consider `COc1ccc(NC(=O)CCNS(=O)(=O)c2ccc3c(c2)CCCC(=O)N3)cc1Cl`, for which the Potency entry is “inactive”.

Take `O=C(NCCSc1ccccc1)c1ccco1`: the Potency entry was “inactive”.

Regarding `CCCCOc1ccc(CNC(=O)c2ccc3c(c2)N(C)C(=O)C2CCCCN32)cc1` (stereo unspecified), the Potency entry was “inactive”.

Take `CCOc1ccccc1C(=O)NCc1ccc2c(c1)CCN2C(=O)c1ccc(F)cc1`: the Potency result was “inactive”.

Regarding `CCNS(=O)(=O)c1cc(-c2nnc(Nc3cccc(C(F)(F)F)c3)c3ccccc23)ccc1C`, the Potency result is “inactive”.

On to `CCC(=O)N1CCc2cc(Br)cc(S(=O)(=O)CCC(=O)N3CCN(c4ccc(F)cc4)CC3)c21`, for which the Potency result is “inactive”.

`CCN1CCN(CCCNC(=O)c2cnn(-c3ccc(C)cc3C)c2C2CCN(C(=O)OC(C)(C)C)CC2)CC1`: the Potency result is “inactive”.

Take `COc1ccc(CCNC(=O)NS(=O)(=O)c2ccc(C)cc2)cc1OC`: the Potency result was “inactive”.

Turning to `Cn1c(=O)n(Cc2c(F)cccc2Cl)c(=O)c2c1nc1n2CCN1c1ccc(F)cc1`, the Potency result was “inactive”.

On to `Cc1cccc(C(=O)Nc2ccc(-c3nc4ncccc4o3)cc2C)c1`, for which the Potency result is “inactive”.

As for `COc1ccc(CCNC(=O)c2nn(C)c3c2CSc2ccccc2-3)cc1OC`, the Potency result was “inactive”.

As for `Clc1cccc(CN2COc3c(cc(Cl)c4cccnc34)C2)c1`, the Potency was 28.2 µM (active).

As for `CSc1cccc(NC(=O)CN2C(=O)CCc3cc(S(=O)(=O)N4CCCCC4)ccc32)c1`, the Potency result is “inactive”.

With `Cc1ccc(C(=O)NC(=S)NCCN2CCOCC2)cc1`, the Potency result is “inactive”.

Turning to `O=c1[nH]c2cc(Br)ccc2n2cccc12`, the Potency entry is “inactive”.

With `Brc1ccc(-c2csc(N/N=C/c3ccc4c(c3)OCO4)n2)cc1`, the Potency entry was “inactive”.

In the case of `CCCCOc1ccc(C(=O)N2CC(=O)Nc3ccc(Br)cc3C2c2ccc(F)cc2)cc1` (stereo unspecified), the Potency entry was “inactive”.

In the case of `O=C(Nc1cccc2cccnc12)c1cccc(N2C(=O)CCC2=O)c1`, the Potency result is “inactive”.

For the molecule `O=C(CCS(=O)(=O)c1ccc(Br)cc1)NCCc1ccc(Cl)cc1`, the Potency is 50.1 µM (active).

On to `COc1ccccc1OCc1nc2ccccc2s1`, for which the Potency result was “inactive”.

In the case of `COc1ccc(-c2cccc(NS(=O)(=O)c3cc(C)c(OC)c(C)c3C)c2)nn1`, the Potency result was “inactive”.

With `CCOc1cc2[nH]c(=O)n(Cc3ccc(C(=O)NCCN(CC)CC)cc3)c(=O)c2cc1OCC`, the Potency entry was “inactive”.

For the molecule `COc1ccc(C2C(=O)N(C3CCCCCC3)CC(=O)N2CCc2ccc(Cl)cc2)cc1OC` (stereo unspecified), the Potency result is “inactive”.

Consider `Cc1ccc(C)c(OCC(=O)N2CCN(C(=O)c3ccco3)CC2)c1`, for which the Potency result was “inactive”.

Regarding `COc1ccc(-c2noc(CSc3nnc(-c4ccccc4)n3-c3ccc(F)cc3)n2)c(OC)c1`, the Potency entry is “inactive”.

As for `O=C(CCn1ccc2cc(S(=O)(=O)N3CCCC3)ccc21)NCc1cccc(Cl)c1`, the Potency result was “inactive”.

Take `Cc1cccc(N2CCN(c3ccc(NC(=O)/C=C\C(=O)O)cc3)CC2)c1`: the Potency was 35.5 µM (active).

Take `CCc1ccc(CNC(=O)c2ccc(CS(=O)c3ccc(Br)cc3)o2)cc1` (stereo unspecified): the Potency result is “inactive”.

For `Cc1ccc(CCNC(=O)Cn2c(-c3cccs3)cc3cc(F)ccc32)cc1`, the Potency result is “inactive”.

In the case of `Cc1ccc2sc(N(Cc3cccnc3)C(=O)C3COc4ccccc4O3)nc2c1C` (stereo unspecified), the Potency entry was “inactive”.

With `Cc1cc(N2C(=O)C(O)=C(C(=O)c3ccc(C)o3)C2c2ccc(OCc3ccccc3)cc2)no1` (stereo unspecified), the Potency entry was “inactive”.

On to `O=C(Nc1ccc(-n2ccnc2P(=O)(O)c2ccccc2)cc1)c1ccccc1Br`, for which the Potency was 44.7 µM (active).

As for `Cc1cc(C(=O)NNC(=O)c2ccccc2O)c(C)o1`, the Potency entry is “inactive”.

In the case of `O=S(=O)(NCCc1nnc2ccc(SCc3ccc(Cl)cc3Cl)nn12)c1ccccc1`, the Potency entry is “inactive”.

`COc1cccc(/C=N\NC(=O)C2=NNC(=O)C2C)c1O` (stereo unspecified): the Potency was 50.1 µM (active).

For the molecule `Cc1ccc(C)c(Cn2c(=O)n(CCC(=O)NCc3ccc4c(c3)OCO4)c(=O)c3sccc32)c1`, the Potency result is “inactive”.

For the molecule `CCCOc1ccc(/C(O)=C2/C(=O)C(=O)N(CCN(C)C)C2c2ccc(OC)c(OC)c2)cc1` (stereo unspecified), the Potency was 79.4 µM (active).

Consider `CC1CN(C(=O)N2CCC(C(=O)NCc3ccco3)CC2)c2cc(Cl)ccc2O1` (stereo unspecified), for which the Potency entry is “inactive”.

As to `O=C(CCOc1ccccc1)N(Cc1cccnc1)c1nc2ccc(Cl)cc2s1`, the Potency entry was “inactive”.

Consider `CCOc1ccc(CNC(=O)c2cccc(Nc3nc4ccccc4n4nnnc34)c2)cc1OC`, for which the Potency result was “inactive”.

As to `O=C(CCCCn1c(=O)c2ccccc2n(CC(=O)Nc2cccc(C(F)(F)F)c2)c1=O)NCc1ccc2c(c1)OCO2`, the Potency entry is “inactive”.

As for `Cc1ccc(NC(=O)CSc2nc(CSc3ccc(C)cc3)cc(=O)[nH]2)cc1`, the Potency result was “inactive”.

`CCOC(=O)N1CCN(CC(=O)Nc2ccc(F)cc2)CC1`: the Potency result was “inactive”.

In the case of `C=CCN(CC=C)CCOc1ccccc1[N+](=O)[O-]`, the Potency is 39.8 µM (active).

For `NC(=O)CSc1nc2c(oc3ccccc32)c(=O)n1Cc1ccccc1`, the Potency result was “inactive”.

With `CCOc1ccc(S(=O)(=O)N2CCCCCC2)c2ccccc12`, the Potency result was “inactive”.

`Cc1cccc(CC(=O)N2CC(=O)Nc3ccc(F)cc3C2c2ccccc2)c1` (stereo unspecified): the Potency entry was “inactive”.

`COc1cccc(NC(=O)Nc2ccc3c(c2)N(C)C(=O)c2ccccc2S3)c1`: the Potency result is “inactive”.

`CCc1ccc(NC(=O)N2CCN(C(=O)c3nsc4ccccc34)CC2)cc1`: the Potency result is “inactive”.

On to `COc1ccccc1CNc1nccn(-c2ccc(F)cc2)c1=O`, for which the Potency result was “inactive”.

Take `O=c1c2ccccc2c(-c2ccc(Br)cc2)nn1Cc1ccccc1`: the Potency entry was “inactive”.

Turning to `COc1ccc2sc(-c3ccc(N(C)C)cc3)c(C#CCO)c2c1`, the Potency is 89.1 µM (active).

Consider `COc1ccc(-c2csc(NC(=O)COC(=O)c3ccc(Br)o3)n2)cc1`, for which the Potency entry was “inactive”.

In the case of `CCOc1ccccc1CNCc1c(C(=O)O)c(C)n(Cc2ccc(C)cc2)c1C`, the Potency result was “inactive”.

Consider `COc1ccc(C(=O)Nc2ccc3nc(N4CCCCC4)cc(C)c3c2)cc1OC`, for which the Potency entry was “inactive”.

In the case of `Cc1ccc(C(=O)NNC(=O)c2cccs2)cc1`, the Potency entry is “inactive”.

Consider `Cc1c(Br)c([N+](=O)[O-])nn1C(C)C(=O)Nc1nccs1` (stereo unspecified), for which the Potency was 79.4 µM (active).

On to `Cc1ccc(C)c(OCC(=O)Nc2sc3c(c2C#N)CCCC3)c1C`, for which the Potency entry is “inactive”.

In the case of `Cc1nnc(SCC(=O)Nc2ccc(S(=O)(=O)Nc3ccc(Cl)nn3)cc2)s1`, the Potency was 50.1 µM (active).

On to `CCN1CCN(CCCCOc2ccccc2F)CC1`, for which the Potency was 50.1 µM (active).

Regarding `COc1ccc(C2=NC(c3ccncc3)=Nc3ccc(Br)cc3N2)cc1`, the Potency was 28.2 µM (active).

As to `COc1ccc(Cl)cc1NC(=O)CCC(=O)c1ccc(C)cc1`, the Potency entry is “inactive”.

On to `Cc1ccc(C)c(N2CCN(C(=O)CN3C(=O)COc4ccc(S(=O)(=O)N5CCCCCC5)cc43)CC2)c1`, for which the Potency result is “inactive”.

Consider `O=C(Cc1ccc(Cl)cc1)NC(=S)Nc1ccccc1O`, for which the Potency result was “inactive”.

On to `O=C(CC(c1cccs1)N1Cc2ccccc2C1=O)Nc1ccc(F)cc1F` (stereo unspecified), for which the Potency entry is “inactive”.

Consider `COc1cccc(-c2nc(S(=O)(=O)c3ccc(C)cc3)c(NCc3ccccc3)o2)c1`, for which the Potency entry is “inactive”.

Take `COc1cccc(OC)c1C(=O)N1CCN(Cc2cccnc2)CC1`: the Potency was 50.1 µM (active).

Consider `COc1ccc(C(=O)CSc2c(C(C)C)cnc3c2c(=O)n(C)c(=O)n3C)cc1`, for which the Potency entry was “inactive”.

In the case of `COc1ccccc1-c1cc(C(F)(F)F)nc(S(=O)(=O)CCCC(=O)Nc2ccc(F)cc2F)n1`, the Potency result is “inactive”.

On to `CCOc1ccc(OCC)c(NS(=O)(=O)c2ccc3[nH]c(=O)ccc3c2)c1`, for which the Potency result is “inactive”.

Source of the values: PubChem BioAssay AID504333 (National Center for Advancing Translational Sciences (NCATS), 2011).
